Sm TGR block = qHTS Assay for the Inhibitors of Schistosoma Mansoni Peroxiredoxins. Schistosoma mansoni thioredoxin glutathione reductase (TGR), Q962Y6. AID 485364, 2010. purified TGR, DTNB reduction, TNB absorbance 405 nm. 3% of 360,000 active. Potency, µM (titrated, usually from 114 µM), for the others: at the highest dose activity change, negative = inhibition, hits mostly inhibitors; active means well fitted inhibition curve with a large enough effect; inconclusive means small, poorly fitted or top-dose-only effect; inactive means no such curve, though single readings can be large or run the other way; further: potency means the concentration at half of the fitted maximal effect; on the % scale 0 is the no-effect control and ±100 the full control effect; nearly all actives have a fitted effect of over 60% in size
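Kinetic colorimetric format: TGR-catalysed, NADPH-driven DTNB reduction monitored via TNB absorbance. Enzyme dispensed at 20 nM; compound exposure 15 min at room temperature before reaction start.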
Cycloheximide cs = Cycloheximide Counterscreen for Small Molecule Inhibitors of Shiga Toxin; cell reporter, cycloheximide protein synthesis inhibition counterscreen; max response, %; 12% of 300,000 active; in the data active means max response mostly above about 13%, no sharp cut-off; inactive means mostly below about 14%; further: read at 38.3 µM for the half of the compounds with a filed dose; 0% is about no effect
Shiga inhibitor = A qHTS for Small Molecule Inhibitors of Shiga Toxin; inhibition, % at 38.7 µM; 9.2% of 290,000 active; Vero cells, Shiga toxin protein synthesis inhibition reporter; AID 2315, 2010; in the data active means inhibition mostly above about 28%, no sharp cut-off; inactive means mostly below about 43%; further: 0% is about no effect
FMDV inh = High Throughput Screening for Foot and Mouth Disease Virus Antivirals. Potency, µM (highest dose often 57.9 µM), inactives show at the highest dose activity change, negative = inhibition, hits mostly inhibitors. FMDV antiviral cell-based qHTS. 1.2% of 410,000 active; calls by dose curve; tested in HEK293T cells; further: read-out not given here; potency means the concentration at half of the fitted maximal effect; on the % scale 0 is the no-effect control and ±100 the full control effect; nearly all actives have a fitted effect of over 45% in size
The depositor's hits bear a star; ? = inconclusive; nt = not tested or not shown; + = active, no number. This is a sample that favours compounds with a hit; in the whole collection about 12% have one here.

SMILES | Sm TGR block | Cycloheximide cs | Shiga inhibitor | FMDV inh
CCn1c(=NC(=O)c2ccco2)sc2cccc(F)c21 | -1.9% | 33.7* | 100.8* | 41.4%
COc1cc(OC)cc(C(=O)N2CCCC(n3cc(C(=O)NCC(C)C)nn3)C2)c1 (stereo not given) | nt | nt | nt | 10.8%
CCn1c(/C=C/c2ccccc2F)nc2ccccc2c1=O | -7.9% | 17.7* | 12.5 | -15.2%
NCCc1nc2cccnc2n1-c1ccccc1 | 3.5% | nt | nt | -21.6%
CCc1ccccc1NC(=O)C1CCN(C2=NS(=O)(=O)C(c3ccc(C)c(C)c3)=C2C)CC1 | -5.4% | nt | nt | -22.9%
O=C(Cn1c(=O)n(Cc2ccco2)c(=O)c2oc3ccccc3c21)Nc1ccc(F)cc1F | -11.4% | nt | nt | -4.8%
O=C(Cn1c(=O)n(-c2ccc(Cl)cc2)c(=O)c2oc3ccccc3c21)Nc1ccccc1 | 5.8% | nt | nt | 12.8%
CCOC(=O)C1=C(COC(=O)/C=C/c2ccccc2Cl)NC(=O)NC1C (stereo not given) | -9.8% | 48.9* | 55.7* | 5.3%
COc1cc(/C=C2/C(=N)N3N=C(CC(=O)N4CCOCC4)SC3=NC2=O)ccc1OCc1ccccc1 | 5.2% | 20.6* | 35.2* | -3.8%
CCc1ccc(Nc2n[n+](-c3ccccc3)c(-c3ccc(OC)c(Br)c3)s2)cc1 | -2.0% | 25.5* | 33.1* | 0.0%
Cc1c2c(=O)n(-c3nc4ccccc4s3)nc-2cc(O)n1Cc1ccccc1 | -7.4% | 11.4 | 22.3 | 7.08µM*
CCc1ccc(C2N3CC4(C)CN2CC(c2ccccc2)(C3)C4=O)cc1 (stereo not given) | 25.8% | nt | nt | -5.6%
CCc1cccc(NC(=O)c2c(N3CCCC3=O)c3cc(C)ccc3n2C)c1 | -8.0% | nt | nt | ?
CCOC(=O)C1=C(COC(=O)/C=C/c2cccc(OC)c2OC)NC(=O)NC1C (stereo not given) | -2.0% | 39.8* | 53.1* | 31.5%
Cc1ccc(/C(O)=C2/C(=O)C(=O)N(CCN3CCOCC3)C2c2ccccn2)cc1 (stereo not given) | 25.1µM* | 33.8* | 105.3* | 6.1%
CC(/C=N/NC(=O)Cn1cnc2ccccc21)=C\c1ccccc1 | -0.9% | -3.8 | -8.6 | -8.2%
CC12CN3CC(C)(CN(C1)C3c1cc(Br)ccc1O)C2=O (stereo not given) | 9.6% | -5.7 | -13.3 | -20.8%
CC(C)Cn1c(N)c(C(=O)COC(=O)c2cc(C3CC3)nc3ccccc23)c(=O)n(C)c1=O | -1.2% | -3.2 | -6.5 | 31.6µM*
CN(C)c1cc[n+](/C(C(=S)Nc2ccc(SC(F)F)cc2)=C(/[O-])c2ccccc2)cc1 | 47.7% | 9.4 | 19.2 | -20.8%
C#CCOCCOCCOCCNc1nc(N2CCN(C(=O)CCCCCCCCCCNC(=O)[C@@H](CCC(=O)O)n3cc(CCCCCN)nn3)CC2)nc(N2CCN(C(=O)CCCCCCCCCCNC(=O)[C@H](CCCCN)n3cc(C[C@@H](C)CC)nn3)CC2)n1 | -27.5% | nt | nt | -25.4%
CCOC(=O)c1csc(N/N=C2\CCc3ccccc32)n1 | -35.0% | 31.1* | 38.2* | -2.9%
CCn1c(C)nc2cc(-c3nc4n(n3)Cc3ccccc3-4)ccc21 | 0.0% | -9.7 | -21.7 | 0.794µM*
CCOC(=O)C1CCN(C(=O)CCCn2c(=O)c3cccn3c3cccnc32)CC1 | 79.4µM* | 3.2 | -2.6 | -2.8%
CC1=NOC(=O)/C1=C/c1ccc2c(c1)OCO2 | -24.2% | 1.0 | -12.6 | 2.5%
Cc1ccc(/C=c2/sc3n(c2=O)CCCN=3)o1 | 11.2µM* | 35.1* | 59.5* | 0.0%
SMILES | Sm TGR block | Cycloheximide cs | Shiga inhibitor | FMDV inh
O=C(N/N=C/c1ccccn1)c1ccc(NC(=O)c2ccccc2Cl)cc1 | 1.2% | 0.9 | 5.8 | -8.2%
Cc1ccc(CNS(=O)(=O)c2ccccc2[N+](=O)[O-])cc1 | -2.0% | 29.4* | 55.2 | 42.5%
CCOc1ccccc1N(CC)C(=O)c1cc2c(=O)[nH]c3ccc(C)cc3c2s1 | 3.5% | nt | nt | -11.7%
Cc1cc2cc(CNC(=O)Nc3ccccc3)ccc2n1C | -4.9% | 18.4* | 47.7* | 73.3%
Cc1csc2nc(COc3ccccc3NC(=O)c3ccc(C(C)(C)C)cc3)cc(=O)n12 | 6.7% | nt | nt | 2.6%
CCNC(=O)c1ccc(CSc2nc3ccccc3s2)cc1 | -35.5% | -2.4 | -10.6 | -8.3%
O=C(c1ccccc1)c1nc2c(n1O)CCCCC2 | 12.0% | 32.0* | 44.0* | 0.9%
CC(=O)c1ccc(NS(=O)(=O)c2ccc3[nH]c(=O)[nH]c3c2)cc1 | -12.1% | nt | nt | 78.4%
CCc1ccc(C(=O)N/N=C/c2ccncc2)s1 | -7.4% | 23.4* | 31.7 | 55.6%
COc1cc(OC)cc(C(=O)/C=C2\Sc3ccccc3N2C)c1 | -10.0% | 41.0* | 42.1* | 17.9%
Cn1c2ccccc2c2c(C(=O)N3CCN(c4cccc(Cl)c4)CC3)cn(C3CCCCC3)c(=O)c21 | 1.3% | nt | nt | -21.5%
Cn1c(=O)c2c(ncn2CC(=O)N/N=C/C(Cl)=C/c2ccccc2)n(C)c1=O | -2.1% | -1.0 | -7.7 | 0.0%
CCc1cc(C(=O)NCC(c2ccc(OC)cc2)N2CCOCC2)sc1C (stereo not given) | -4.7% | nt | nt | -15.1%
O=C(/C=C/c1cccc([N+](=O)[O-])c1)NCc1ccccc1 | -3.0% | 6.3 | -9.7 | -18.2%
CCc1ccc(NC2=NCC(c3ccccc3)S2)cc1 (stereo not given) | -9.8% | 58.5* | 82.5* | 28.7%
NC(=S)N/N=C/c1ccc(-c2ccccc2)o1 | -4.6% | 24.3* | 36.4* | 0.0%
Cn1cccc1C(=O)OCc1cc(Cl)cc2c1OCOC2 | -0.7% | 61.6* | 145.1* | 50.0%
O=C(c1ccc2c(c1)N(Cc1cccc(Cl)c1)C(=O)c1ccccc1S2(=O)=O)N1CCN(Cc2ccccc2)CC1 | 6.0% | nt | nt | -12.9%
Clc1cccc(-c2cc3nc4c(c(NCc5ccco5)n3n2)CCCC4)c1 | 9.4% | 47.0* | 131.2* | nt
COc1ccc(CNC(=O)c2csc3c2CCCC3)cc1 | -10.6% | nt | nt | 20.2%
Cc1ccc(OCCN(C)C(=O)c2cc(COc3ccc(F)cc3F)on2)cc1 | 1.3% | 12.6* | 33.0 | 13.3%
COc1cccc2c1OC1(CCN(C(C)C)CC1)N1N=C(c3cccnc3)CC21 (stereo not given) | 8.8% | 53.0* | 90.3* | 8.1%
Cc1ccccc1C(=O)Nc1nc(-c2cccnc2)cs1 | 4.5% | 19.5* | 28.1 | 9.7%
COc1ccc(CCNC(=O)C(C)n2nc(C)c3sc4ccccc4c3c2=O)cc1OC (stereo not given) | -0.5% | nt | nt | -27.5%
COc1ccc(-c2cc(C)no2)cc1S(=O)(=O)Nc1cccc(C(F)(F)F)c1 | 2.8% | nt | nt | 18.0%
SMILES | Sm TGR block | Cycloheximide cs | Shiga inhibitor | FMDV inh
O=c1[nH]c2ccccc2n1CCC1CCCCC1 | 24.5% | 47.2* | 22.5 | 35.8%
COc1cc(NC(=O)C2CCCCC2)c(OC)cc1NC(=O)c1ccco1 | 11.0% | -5.5 | -5.5 | 7.3%
CCn1nccc1C(=O)Nc1ccc(C(=O)OC(C)C)cc1 | 16.0% | 24.3* | nt | 7.9%
NC(=S)N/N=C/c1ccc(-c2ccc(Cl)c(Cl)c2)o1 | -33.8% | 20.0* | 32.9 | -16.5%
c1ccc(COC[C@@H]2CO2)cc1 | nt | -0.9 | 5.0 | nt
Cc1cccc(Nc2nc(-c3ccc(O)cc3O)cs2)n1 | 8.4% | 38.2* | 109.3* | 26.2%
CCOc1ccc2nc(NC(=O)c3ccc(C)o3)sc2c1 | nt | nt | nt | -44.4%
COc1cc(C(=O)NNC(=O)c2cccc(Cl)c2)ccc1OCC(=O)N1CCOCC1 | -6.8% | nt | nt | -3.8%
O=C(NNC(=O)c1ccccc1F)c1ccco1 | -11.7% | 13.6 | 40.3* | 22.6%
Cc1cc(C(=O)CSC(C)c2nc3ccccc3c(=O)[nH]2)c(C)n1C (stereo not given) | -20.8% | 3.6 | -2.9 | 5.8%
OC1OC[C@H](O)[C@H](O)[C@H]1O (stereo not given in full) | nt | -6.1 | -0.9 | nt
COc1ccc(C(=O)Nc2cnn(Cc3c(F)cccc3Cl)c2)cc1OC | 7.2% | 12.4* | 20.1 | 1.3%
COC(=O)c1ccc(CSC(=N)N)o1 | -0.7% | 9.2 | 3.2 | ?
COC(=O)c1cccc(NC(=O)c2ccc3c(c2)C(=O)N(C(C)(C)C)C3=O)c1 | 12.4% | 1.3 | 48.7 | -24.9%
